High-throughput results: PubChem, National Center for Advancing Translational Sciences (NCATS)
MCF10A rereplic: DNA re-replication induction in MCF 10a cells. Potency, µM (top dose mostly 46.1 µM), inactives show at the highest dose activity, positive = re-replication, actives largely listed as activators. actives 2.9% (n = 350,000). MCF 10A DNA re-replication, Hoechst nuclear intensity, 48 h; further: % of control where 0% means no effect; nearly all actives have a fitted effect of over 50% in size
KB-V1 cytotox: KB-V1 MDR subline cytotoxicity. KB-V1 MDR cells viability, CellTiter-Glo, 72 h. actives 3.4% (n = 400,000). Potency, µM (top dose mostly 46.1 µM), usual class: cytotoxic. AID 1347076; further: on the % scale 0 is the no-effect control and ±100 the full control effect; nearly all actives have a fitted effect of over 60% in size
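Drug-selected KB-V1 cells, grown in DMEM lacking phenol red with 10% FBS, receive compound titrations; after three days at 37 degrees C, surviving cell ATP is quantified by CellTiter-Glo luminescence and responses normalized and curve-fitted.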
KB-3-1 cytotox: kills parental KB-3-1 adenocarcinoma cells; KB-3-1 viability, CellTiter-Glo ATP luminescence, 72 h; Potency, µM (doses to about 46.1 µM), hits mostly cytotoxic; actives 1.4% (n = 400,000); further: on the % scale 0 is the no-effect control and ±100 the full control effect; nearly all actives have a fitted effect of over 60% in size
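Luminescent ATP read-out (CellTiter-Glo) measures survival of drug-naive KB-3-1 cells after 72 h compound exposure at 37 °C. Titration series was screened from lowest to highest concentration, with DMSO vehicle plates as background controls.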
Gal4-VP16 FLuc: counter-screen for ROR gamma inhibitors: Gal4-VP16 reporter; Drosophila S2 Gal4-VP16 UAS-luciferase, luminescence, 20 h; Potency, µM (series often up to 53.6 µM), for inactives: top-dose activity, negative = inhibition, usual class: inhibitors; actives 3.5% (n = 310,000); AID 2546;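 further: Gal4-VP16 expression switched on by copper sulfate through the metallothionein promoter; on the % scale 0 is the no-effect control and ±100 the full control effect; nearly all actives have a fitted effect of over 50% in size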
RORgamma inh: inhibitors of mouse ROR gamma transcriptional activity; P51450; AID 2551; Drosophila S2 Gal4-RORgamma UAS-luciferase reporter, 20 h; Potency, µM (series often up to 53.6 µM), without a hit: at the highest dose activity change, negative = inhibition, hits mostly inhibitors; actives 5.4% (n = 310,000); further: on the % scale 0 is the no-effect control and ±100 the full control effect; nearly all actives have a fitted effect of over 60% in size
Target sequence (P51450 whole entry, looked up, the tested form may be a part): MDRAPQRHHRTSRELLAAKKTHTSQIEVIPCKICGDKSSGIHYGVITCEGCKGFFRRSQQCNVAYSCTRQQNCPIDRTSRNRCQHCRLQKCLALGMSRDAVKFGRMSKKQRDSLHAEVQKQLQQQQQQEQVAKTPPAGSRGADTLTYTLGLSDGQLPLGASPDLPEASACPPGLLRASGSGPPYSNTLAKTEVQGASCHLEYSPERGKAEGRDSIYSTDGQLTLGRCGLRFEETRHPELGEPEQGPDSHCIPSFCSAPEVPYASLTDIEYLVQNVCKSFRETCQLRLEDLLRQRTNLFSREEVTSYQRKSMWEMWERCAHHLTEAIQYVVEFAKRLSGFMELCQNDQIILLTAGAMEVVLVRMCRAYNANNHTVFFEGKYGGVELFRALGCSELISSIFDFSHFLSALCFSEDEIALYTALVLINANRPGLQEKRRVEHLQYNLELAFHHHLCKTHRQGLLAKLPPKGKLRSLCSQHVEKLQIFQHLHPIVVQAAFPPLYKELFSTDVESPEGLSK
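Using a luciferase readout, inhibitors were identified by reduced reporter activity in Drosophila cells coexpressing a copper-inducible Gal4–ROR gamma fusion and UAS-driven Photinus luciferase, incubated 20 hr after 700 uM copper sulfate.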
SW480 rereplic: DNA re-replication induction in SW480 cells | actives 1.8% (n = 340,000) | SW480 DNA re-replication, Hoechst DNA content imaging, 48 h | Potency, µM (highest dose often 46.1 µM), for the others: at the top dose re-replication activation, most hits filed as activators | AID 624297; further: % of control where 0% means no effect; nearly all actives have a fitted effect of over 55% in size
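SW480 cells exposed to compounds for 48 hr at 37 C, 5% CO2, then Hoechst-stained 40 min. Nuclear DNA content imaged by fluorescence scanning (405 nm excitation, 500-530 nm emission); re-replication scored as increased high-intensity nuclei.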
An asterisk follows results filed as active; i = inactive; ? = inconclusive; . = no result given; [ ] = another dose, or the depositor's remark. Rows were chosen to be rich in hits. Some 10% of all compounds tested hit in one or more screens of this group. The call rests on the fitted dose curve; in most records, active means well fitted curve in the direction sought with a large enough effect; inconclusive means small, poorly fitted or top-dose-only effect, or another doubt; inactive means no such curve, though single readings can be large; an effect the other way counts as inactive or inconclusive. Potency means the concentration at half of the fitted maximal effect.

SMILES	MCF10A rereplic	KB-V1 cytotox	KB-3-1 cytotox	Gal4-VP16 FLuc	RORgamma inh	SW480 rereplic
O=C(COC(=O)c1cccs1)NCCN1C(=O)CSC1=O	0.0%	i	i	13.3%	-0.1%	-4.4%
O=C(NCc1ccc2c(c1)OCO2)c1ccc(C2SCC(=O)N2Cc2ccco2)cc1 (centres undefined)	10.8%	20.6µM*	i	-3.3%	44.6%	-1.9%
CC(=O)c1ccc(N2CCN(C(=O)Nc3ccc(Cl)cc3)CC2)cc1	12.8%	?	i	-2.6%	22.5%	-3.6%
COc1ccc(-c2ccc(N(C)C)cc2)cc1[C@H]1[C@@H]2C=CCC[C@@]2(C)C(=O)N1Cc1ccccc1	17.3%	?	18.4µM*	1.4%	26.2%	?
COC(=O)c1ccccc1NC(=O)c1cc2nc(-c3ccc(OC)cc3)cc(C(F)(F)F)n2n1	.	i	i	.	.	.
CCOC(=O)N1CCN(C(=O)CCCn2c(=S)[nH]c3ccc(Br)cc3c2=O)CC1	13.7%	11.6µM*	i	?	12.6µM*	1.2%
CC(=O)c1cccc(NC(=O)NN2CCN(C)CC2)c1	-0.1%	i	i	-3.8%	?	5.8µM*
O=c1cnc2cnc(N3CCNCC3)nc2n1C1CC1	.	.	.	-6.8%	17.4%	.
CN(CC(=O)Nc1cccc(F)c1)CC(=O)Nc1cccc(S(=O)(=O)N2CCCCC2)c1	1.9%	i	i	.	.	1.1%
O=C(CSc1ccccc1)Nc1nc2ccccc2[nH]1	?	?	14.6µM*	?	12.6µM*	?
Cc1cc(NC(=O)c2c(Cl)cccc2Cl)no1	-1.0%	i	i	-3.2%	-23.3%	-22.8%
O=C(CNc1cccc2ccccc12)N/N=C/c1ccc[nH]1	2.6%	?	?	14.1µM*	5.01µM*	-9.4%
CCCCn1c(SCC(=O)Nc2cc(C(F)(F)F)cc(C(F)(F)F)c2)nnc1C(CC)N(C)C (centres undefined)	?	14.6µM*	i	-23.1%	-1.6%	?
COC(=O)c1ccc(C(NC(=O)OCc2ccccc2)/C(C)=C/[C@@H](C)C(=O)N2CCN(C)CC2)cc1 (some centres undefined)	.	.	.	8.2%	5.4%	.
O=[N+]([O-])c1cc(/C=N/NC(=S)Nc2ccccc2Cl)ccc1Cl	?	?	18.4µM*	3.55µM*	3.16µM*	4.8%
O=C(CCN1CCOCC1)NNC(=S)NC(=O)c1ccc(Br)cc1	-1.8%	i	?	?	11.2µM*	10.0%
O/N=C(/CBr)c1ccc2ccccc2c1	.	i	i	.	.	.
CCc1ccccc1NC(=O)CSc1ncc2c(n1)-c1ccccc1N(Cc1ccc(C)cc1)S2(=O)=O	.	i	i	.	.	.
CNc1nc(SCc2ccccc2Cl)nc2c1CCCC2	18.4µM*	?	i	?	?	-0.1%[9.22 µM]
CCOC(=O)c1c(NC(=O)CSc2nnc(Cc3ccccc3)o2)sc(C(C)=O)c1C	11.0%	18.4µM*	i	?	0.0%	-3.6%
Cc1ccc(S(=O)(=O)Nc2ccc3nc(N)sc3c2)cc1	21.0%	20.6µM*	?	-23.8%	?	-2.8%
Brc1ccc(-c2nn3c(-c4ccco4)nnc3s2)o1	0.1%	16.4µM*	?	9.8%	20.9%	-6.0%
CCOc1cc([N+](=O)[O-])cc(/C=N/NC(=O)c2c(-c3ccccc3)noc2C)c1O	14.9%	?	?	0.631µM*	0.631µM*	8.2µM*
COc1cc2c(cc1OC)CN(c1ccc(C(F)(F)F)cn1)CC2	16.4µM*	?	i	2.0%	?	?
CC(NC(=O)c1ccccc1Br)C1CC2CCC1C2 (centres undefined)	9.1%	i	i	.	.	-0.3%
SMILES	MCF10A rereplic	KB-V1 cytotox	KB-3-1 cytotox	Gal4-VP16 FLuc	RORgamma inh	SW480 rereplic
Cc1ccc(C2CC2C(=O)NNC(=S)Nc2cccc(C)c2)cc1 (centres undefined)	?	16.4µM*	i	-1.9%	-16.1%	?
Cc1cc(NC(=O)CSCC(=O)N2CCN(c3ccccc3)CC2)no1	-3.7%	i	i	.	.	3.1%
CCNc1nc2c(c(=O)n(C)c(=O)n2C)n1Cc1ccc(F)cc1	.	i	?	.	.	.
Cc1cccc(C2C=C(c3ccc(C)c(C)c3)Nc3nnnn32)c1 (centres undefined)	.	?	20.6µM*	.	.	.
COC(=O)N/N=C\c1cc(Br)ccc1OCc1ccccc1	10.6%	?	i	7.3%	?	?
O=S(=O)(Cc1cc(Sc2ccc(Cl)cc2)nc(-c2ccccc2)n1)c1ccccc1	-3.7%	i	i	4.1%	3.0%	-2.6%
Cc1ccc(S(=O)(=O)ON2C(=O)c3cccc4cccc(c34)C2=O)cc1	-1.5%	i	i	6.8%	?	-16.8%
Cn1cccc1C(=O)N1CCC[C@@]2(CCN(C(c3ccccc3)c3ccccc3)C2)C1	.	.	.	0.6%	-20.3%	.
COC(=O)c1cnc(Nc2nc(CN)cs2)nc1C(F)(F)F	.	i	i	.	.	.
CCc1ccccc1N(C)C(=O)Cc1c(C(=O)O)c(C)cn1C	.	i	i	.	.	.
COc1ccc(S(=O)(=O)N2CCOc3ccccc32)cc1	4.61µM*	i	i	7.1%	-0.4%	5.8µM*
COc1cccc(-c2nc(Cn3c(=O)cc(C)c4c(C)nn(-c5ccccc5)c43)c(C)o2)c1OC	.	i	i	.	.	.
CCc1ccc(NC(=O)c2ccc3c(c2)N(Cc2ccc(C)cc2)CCS3)cc1	.	i	i	.	.	.
Cc1ccc2oc(-c3ccc(NC(=O)c4ccncc4)cc3O)nc2c1	4.0%	i	i	4.5%	7.08µM*	1.9%
CCCC(=O)Nc1ccc(-c2nc3cc(C)ccc3o2)cc1	-1.3%	i	i	2.82µM*	3.98µM*	-5.4%[9.22 µM]
CC1=C(C(=O)Nc2ccccc2F)C(c2ccsc2)C2=C(CC(C)(C)CC2=O)N1 (centres undefined)	102.2%	i	?	-1.1%	25.5%	?
COc1ccc2nc(NC(=O)c3cnccn3)sc2c1	17.7%	?	i	10µM*	?	?
S=C(NCCc1ccccc1)NC1CCC(NC(=S)NCCc2ccccc2)CC1 (centres undefined)	1.4%	i	i	0.2%	-3.5%	-6.7%
c1ccc(CC2CCN(C3=Nc4cccc5cccc3c45)CC2)cc1	9.2µM*	?	i	7.08µM*	?	?
O=C(Nc1cccc(S(=O)(=O)N2CCCC2)c1)c1ccc(Cl)nc1	?	?	?	.	.	18.4µM*
O=C(N/N=C/c1ccc(Br)o1)/C(=C/c1ccc([N+](=O)[O-])cc1)NC(=O)c1ccccc1	?	i	i	?	10µM*	?
